{
  "source": "PubChem BioAssay AID489018",
  "about": "(Southern Research Specialized Biocontainment Screening …, 2010)",
  "note": "About 350 (15%) of roughly 2,300 compounds were called active. How the calls were made is not given here. These entries were drawn from the full list. Measured potencies and affinities stand elsewhere.",
  "data": [
    {"experiment": "HepG2 cell cytotoxicity, dose response, cytotoxicity control for non-replicating M. tuberculosis project (AID 489018);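 further: HepG2 human liver cells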", "conditions": "series mostly up to 20 µM", "values": [
      {"smiles": "O=Cc1ccnc(-c2ccc(OC(=O)c3ccco3)cc2)n1", "outcome": "inactive"},
      {"smiles": "Cc1ccc(N/N=C2\\CS(=O)(=O)N(C)c3ccsc32)cc1", "outcome": "inactive"},
      {"smiles": "COc1cc(OC)cc(C(=O)NNC(=O)c2ccccn2)c1", "outcome": "inactive"},
      {"smiles": "COc1ccc(OCC(=O)NNC(=O)c2ccccn2)cc1", "outcome": "inactive"},
      {"smiles": "O=C(N/N=C/c1ccccn1)c1cccc([N+](=O)[O-])c1", "outcome": "inactive"},
      {"smiles": "O=C(N/N=C/c1ccc(Br)s1)c1cccnc1", "outcome": "inactive"},
      {"smiles": "COc1cccc(NC(=O)c2ccc(C(=O)c3ccccc3)o2)c1", "outcome": "inactive"},
      {"smiles": "O=C(N/N=C/c1ccccn1)c1cc([N+](=O)[O-])cc([N+](=O)[O-])c1", "outcome": "inactive"},
      {"smiles": "O=C(N/N=C/c1ccc[nH]1)c1cccnc1", "outcome": "inactive"},
      {"smiles": "COc1ccc(C(=O)N/N=C/c2cccc3cccnc23)cc1", "outcome": "inactive"},
      {"smiles": "Cc1ccc2[nH]c(C)c(CCNC(=O)c3cc4cc([N+](=O)[O-])ccc4oc3=O)c2c1", "outcome": "inactive"},
      {"smiles": "Cc1cccc(NCCC(=O)c2ccc([N+](=O)[O-])cc2)c1C", "outcome": "inactive"},
      {"smiles": "CC(C)c1ccc(C2=C(O)c3ccccc3C(=O)C2=O)cc1", "outcome": "inactive"},
      {"smiles": "O=C(CC1CCCC1)OCn1nnc2ccccc2c1=O", "outcome": "inactive"},
      {"smiles": "O=C(c1cc([N+](=O)[O-])cc([N+](=O)[O-])c1)N(Cc1nnc(-c2ccccc2Cl)o1)C1CC1", "outcome": "inactive"},
      {"smiles": "O=C1N/C(=N\\c2ccccn2)SC1Cc1ccc(Cl)cc1", "note": "(stereo not given)", "outcome": "inactive"},
      {"smiles": "COc1cc(/C=C/c2ccc3c([N+](=O)[O-])cccc3n2)ccc1OCC(=O)O", "outcome": "inactive"},
      {"smiles": "CCCOc1ccc(-c2nc(C#N)c(NCCCn3ccnc3)o2)cc1", "outcome": "inactive"},
      {"smiles": "O=C(CCSc1nnc(-c2ccccc2)o1)N1CCOCC1", "outcome": "inactive"},
      {"smiles": "Cc1onc(-c2ccccc2)c1C(=O)O/N=C(\\N)c1ccc([N+](=O)[O-])o1", "outcome": "inactive"},
      {"smiles": "O=C(COC(=O)c1ccc(Br)o1)NCCCc1ccccc1", "outcome": "inactive"},
      {"smiles": "Oc1ccccc1Nc1nc(NCC2CCCO2)c2ccccc2n1", "note": "(stereo not given)", "outcome": "inactive"},
      {"smiles": "O=C(c1ccc([N+](=O)[O-])s1)N1CCN(c2cccc(Cl)c2)CC1", "outcome": "inactive"},
      {"smiles": "Cc1ccc(-c2nn(-c3ccccc3)cc2/C=N/NC(=O)c2ccncc2)o1", "outcome": "inactive"},
      {"smiles": "NC(N)=N/N=C/c1cn(-c2ccccc2)nc1-c1cccs1", "outcome": "inactive"},
      {"smiles": "O=c1oc(-c2cccs2)nc2c1cnn2-c1ccccc1", "outcome": "inactive"},
      {"smiles": "O=C(N/N=C/c1cccc2nccnc12)c1ccncc1", "outcome": "inactive"},
      {"smiles": "CC(C)(C)Sc1ccc2nc3c(n2c1)CCCC3", "outcome": "inactive"},
      {"smiles": "CCOC(=O)C(Nc1ccc2ccccc2c1)C(=O)OCC", "outcome": "inactive"},
      {"smiles": "CC1Cc2ccccc2N1C(=O)COC(=O)c1ccc(Cl)nc1", "note": "(stereo not given)", "outcome": "inactive"},
      {"smiles": "O=C(N/N=C/c1ccc([N+](=O)[O-])s1)c1cccc(Br)c1", "outcome": "inactive"},
      {"smiles": "O=C(CNC(=O)c1cccc(F)c1)N/N=C/c1ccc([N+](=O)[O-])s1", "outcome": "inactive"},
      {"smiles": "O=C(N/N=C/c1ccc([N+](=O)[O-])s1)c1ccncc1", "outcome": "inactive"},
      {"smiles": "CCOC(=O)N/N=C\\c1ccc([N+](=O)[O-])s1", "outcome": "inactive"},
      {"smiles": "O=C(N/N=C/c1ccc([N+](=O)[O-])s1)c1ccccc1", "outcome": "inactive"},
      {"smiles": "COC(=O)N/N=C/c1ccc([N+](=O)[O-])s1", "outcome": "inactive"},
      {"smiles": "CC(C)(C)OC(=O)N/N=C\\c1ccc([N+](=O)[O-])s1", "outcome": "inactive"},
      {"smiles": "Cc1ccc(C(=O)N/N=C/c2ccc([N+](=O)[O-])s2)cc1", "outcome": "inactive"},
      {"smiles": "Oc1oc(-c2ccco2)nc1C=Nc1cccc(Cl)c1", "outcome": "inactive"},
      {"smiles": "CCCCOC(=O)C1CCCC(C(=O)OCCCC)N1", "note": "(stereo not given)", "outcome": "inactive"},
      {"smiles": "COC(=O)COc1ccc(S(=O)(=O)N2CCCCCC2)cc1", "outcome": "inactive"},
      {"smiles": "O=C(CNC(=O)c1ccco1)OCc1ccc(C(=O)Oc2ccccc2)cc1", "outcome": "inactive"},
      {"smiles": "Cn1c(-c2cccc([N+](=O)[O-])c2)cnc1NCc1cccc(F)c1", "outcome": "inactive"},
      {"smiles": "Cc1ccc(C)c(-c2csc(NC(=O)c3cnccn3)n2)c1", "outcome": "inactive"},
      {"smiles": "O=C(Nc1nnc(-c2ccccn2)o1)c1cccc(Cl)c1", "outcome": "inactive"},
      {"smiles": "COCCOC(=O)c1c(C)oc2ccc(OC(=O)c3ccco3)cc12", "outcome": "inactive"},
      {"smiles": "O=C(Nc1nnc(-c2ccc(Br)cc2)o1)C1=COCCO1", "outcome": "inactive"},
      {"smiles": "O=C(c1ccc(-c2ccc([N+](=O)[O-])cc2)o1)N1CCCCCCC1", "outcome": "inactive"},
      {"smiles": "FC(F)(F)c1nnc2ccc(Cl)nn12", "outcome": "inactive"},
      {"smiles": "COc1cc(/C=N/Nc2cccc3cccnc23)cc(OC)c1O", "outcome": "inactive"},
      {"smiles": "Cc1cc(N/N=C/c2ccccc2O)c2ccccc2n1", "outcome": "inactive"},
      {"smiles": "COc1ccc2nc(/N=C(\\N)NC(=O)C(C)(C)C)nc(C)c2c1", "outcome": "inactive"},
      {"smiles": "COc1ccc(/C=N/Nc2cc(C)nc(-n3nc(C)cc3C)n2)cc1", "outcome": "inactive"},
      {"smiles": "COc1ccc(Nc2ccccc2N)cc1", "outcome": "inactive"},
      {"smiles": "Cc1nnc(N/N=C/c2ccc(Br)cc2)n1N", "outcome": "inactive"},
      {"smiles": "O=C(c1ccccc1)c1nc[nH]c1C(=O)Nc1ccccc1", "outcome": "inactive"},
      {"smiles": "COC(=O)C(O)(c1ccc(NC(=S)NC(=O)c2ccccc2)cc1)C(F)(F)F", "note": "(stereo not given)", "outcome": "inactive"},
      {"smiles": "O=C(N=Nc1c(O)[nH]c2ccc(Br)cc12)c1ccccc1-n1cccc1", "outcome": "inactive"},
      {"smiles": "O=C(Oc1ccccc1)c1ccc(NC(=O)c2ccco2)cc1", "outcome": "inactive"},
      {"smiles": "O=C1NC(=O)C(=Cc2ccc(Oc3ccc([N+](=O)[O-])cc3)cc2)C(=O)N1", "outcome": "inactive"},
      {"smiles": "c1ccc2sc(SCc3ccc(-c4nnco4)cc3)nc2c1", "outcome": "inactive"},
      {"smiles": "CCCCNC(=O)Nc1nnc(-c2ccc(Cl)cc2)o1", "outcome": "inactive"},
      {"smiles": "CC(NC(=O)c1cc([N+](=O)[O-])cc([N+](=O)[O-])c1)c1ccc(-n2ccnc2)cc1", "note": "(stereo not given)", "outcome": "inactive"},
      {"smiles": "Cc1cccc(OCCN2CSC(=S)N(C)C2)c1", "outcome": "inactive"},
      {"smiles": "Clc1cccc(CNCCNCc2cccc(Cl)c2)c1", "outcome": "inactive"},
      {"smiles": "COc1cc(CNCCc2ccccc2)cc(Br)c1OCC(=O)Nc1ccccc1C", "outcome": "inactive"},
      {"smiles": "Clc1ccc(Cl)c(OCCCCNCc2ccccc2)c1", "outcome": "inactive"},
      {"smiles": "COc1cc(CNC2CCCC2)cc(Cl)c1OCc1ccc(F)cc1", "outcome": "inactive"},
      {"smiles": "COC(=O)C1CC(=O)N(c2ccc(OCc3ccccc3Cl)cc2)C1", "note": "(stereo not given)", "outcome": "inactive"},
      {"smiles": "Clc1ccc(OCCCNCc2ccccc2)c2ccccc12", "outcome": "inactive"},
      {"smiles": "N#C/C(N=Nc1ccccc1O)=N\\Nc1ccccc1O", "outcome": "inactive"},
      {"smiles": "O=C(OCC#CCSc1nc2ccccc2o1)c1ccco1", "outcome": "inactive"},
      {"smiles": "O=C(CCNc1ccc(Cl)cc1)c1cccs1", "outcome": "inactive"},
      {"smiles": "O=C(N/N=C/c1ccccn1)c1cccc(S(=O)(=O)Nc2ccccc2Cl)c1", "outcome": "inactive"},
      {"smiles": "CC(=O)Nc1nc2ccccc2n1CCOc1ccccc1Cl", "outcome": "inactive"}
    ]}
  ]
}
